Consider 27 molecules from PubChem BioAssay (EPA / NIEHS).

Assay [1] deals with Estrogen receptor beta (Homo sapiens) (UniProt Q92731). The experiment in a line: OT_ER_ERbERb_1440: Odyssey Thera (OT) 24-hour HEK293T Protein-Complementation Assay for Estrogen Receptor-beta/-beta Homodimer (AID 2283380).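 Further: fluorescence gain from ER beta LBD homodimer complementation read by laser scanning cytometry; scored as signal increase over DMSO baseline for both agonists and antagonists.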 In outline: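 HEK293T cells stably expressing human ER-beta LBD (aa 310-547) PCA homodimer pair, dosed 24 h; formaldehyde-fixed, Draq5-stained. Readout: increase in nuclear (agonist) or nuclear plus cytoplasmic (antagonist) fluorescence intensity versus DMSO, gain-of-signal fitting.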

In assay [2] the target is Bile acid receptor (Homo sapiens) (UniProt Q96RI1). The experiment in a line: OT_FXR_FXRSRC1_1440: Odyssey Thera (OT) 24-hour HEK293T Protein-Complementation Assay for Farnesoid X receptor/SRC-1 Co-activator (AID 2283384). Put shortly:
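Single endpoint, analysed for increased fluorescence against DMSO controls. HEK293T cells carrying FXR and SRC-1 linked to complementary reporter halves were exposed to chemicals for 24 h before reading.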

The target in assay [3] is Estrogen receptor (Homo sapiens) (UniProt P03372). The experiment in a line: OT_ERa_GFPERaERE_0120: Odyssey Thera (OT) 2-hour HeLa Transcription Induction Assay for Estrogen Receptor (AID 2283382). In outline: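 Two-hour compound treatment of HeLa cells preceded microscopy imaging of an inducible fluorescent reporter. Image-based quantification gave one endpoint, analysed for signal increase relative to DMSO controls.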

In assay [4] the target is Bile acid receptor (Homo sapiens) (UniProt Q96RI1). The experiment in a line: OT_FXR_FXRSRC1_0480: Odyssey Thera (OT) 8-hour HEK293T Protein-Complementation Assay for Farnesoid X receptor/SRC-1 Co-activator (AID 2283383). Put shortly:
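Readings were taken 8 h after dosing HEK293T cells in a split-reporter complementation format pairing FXR with SRC-1. Increased fluorescence relative to DMSO-treated wells defined activity.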

Assay [5] concerns the target Agonist Androgen Response Element (ARE), AR (gene 367) (UniProt P10275). The experiment in a line: OT_AR_ARELUC_AG_1440: Odyssey Thera (OT) 24-hour CHO-K1 Luciferase Assay for Agonist Androgen Response Element (ARE) (AID 2283379). In outline: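 Luminescence increase above DMSO, read after a 24 h compound treatment of CHO-K1 cells expressing an androgen response element luciferase reporter, gives the single primary endpoint; concentration-response fitting used the positive direction.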

Results filed as inconclusive are left out. The source made the active and inactive calls. How the source made its calls: active means hit-call score of the fitted dose curve at least 0.9, where 1 is the maximum; inconclusive means response in the unintended direction; inactive means score below 0.9.

Sequence of Estrogen receptor (Homo sapiens) (P03372 whole entry, looked up): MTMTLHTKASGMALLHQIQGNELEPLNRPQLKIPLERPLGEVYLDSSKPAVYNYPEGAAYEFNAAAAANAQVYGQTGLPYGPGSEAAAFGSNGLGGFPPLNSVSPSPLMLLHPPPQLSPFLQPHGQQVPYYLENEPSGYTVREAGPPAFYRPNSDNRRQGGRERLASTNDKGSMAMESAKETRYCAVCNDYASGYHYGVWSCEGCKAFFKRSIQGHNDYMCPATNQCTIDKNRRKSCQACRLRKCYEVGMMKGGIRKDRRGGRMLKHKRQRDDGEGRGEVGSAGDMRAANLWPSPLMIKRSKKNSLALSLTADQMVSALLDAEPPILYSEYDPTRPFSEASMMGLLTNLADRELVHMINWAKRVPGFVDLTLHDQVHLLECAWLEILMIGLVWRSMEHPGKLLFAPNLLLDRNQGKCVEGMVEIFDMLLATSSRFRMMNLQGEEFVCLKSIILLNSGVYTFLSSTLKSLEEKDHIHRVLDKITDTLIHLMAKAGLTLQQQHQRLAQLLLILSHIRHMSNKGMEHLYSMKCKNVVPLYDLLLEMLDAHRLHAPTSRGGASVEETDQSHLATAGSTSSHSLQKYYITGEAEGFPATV
Sequence of Bile acid receptor (Homo sapiens) (Q96RI1 whole entry, looked up): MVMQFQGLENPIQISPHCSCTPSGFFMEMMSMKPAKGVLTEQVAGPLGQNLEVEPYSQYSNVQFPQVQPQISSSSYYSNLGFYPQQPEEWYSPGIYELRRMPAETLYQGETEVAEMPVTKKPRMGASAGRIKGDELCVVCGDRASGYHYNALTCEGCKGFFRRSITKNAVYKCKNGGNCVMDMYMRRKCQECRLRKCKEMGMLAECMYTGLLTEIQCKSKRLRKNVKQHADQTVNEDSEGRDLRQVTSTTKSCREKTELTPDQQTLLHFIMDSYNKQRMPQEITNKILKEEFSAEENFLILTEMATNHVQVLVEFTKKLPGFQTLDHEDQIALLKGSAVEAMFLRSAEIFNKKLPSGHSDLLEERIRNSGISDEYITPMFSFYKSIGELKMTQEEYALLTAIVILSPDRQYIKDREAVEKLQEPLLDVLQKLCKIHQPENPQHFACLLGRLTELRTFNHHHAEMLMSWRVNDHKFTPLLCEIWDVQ
Sequence of Estrogen receptor beta (Homo sapiens) (Q92731 whole entry, looked up, the tested form may be a part): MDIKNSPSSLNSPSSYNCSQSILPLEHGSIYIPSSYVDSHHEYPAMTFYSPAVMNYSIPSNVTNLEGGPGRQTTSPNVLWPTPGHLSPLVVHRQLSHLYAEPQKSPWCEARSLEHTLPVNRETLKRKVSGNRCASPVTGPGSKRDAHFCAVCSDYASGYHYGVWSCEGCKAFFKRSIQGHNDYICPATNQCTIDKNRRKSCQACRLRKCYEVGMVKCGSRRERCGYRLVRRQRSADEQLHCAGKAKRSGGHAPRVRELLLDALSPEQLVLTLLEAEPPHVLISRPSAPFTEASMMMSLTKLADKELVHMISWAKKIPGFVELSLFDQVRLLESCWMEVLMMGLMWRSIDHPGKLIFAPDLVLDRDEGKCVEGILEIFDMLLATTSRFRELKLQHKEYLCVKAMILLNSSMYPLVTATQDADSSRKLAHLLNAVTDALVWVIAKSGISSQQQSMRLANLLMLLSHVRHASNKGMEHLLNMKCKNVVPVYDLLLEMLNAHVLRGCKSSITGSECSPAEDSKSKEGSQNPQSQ
Sequence of Agonist Androgen Response Element (ARE), AR (gene 367) (P10275 whole entry, looked up): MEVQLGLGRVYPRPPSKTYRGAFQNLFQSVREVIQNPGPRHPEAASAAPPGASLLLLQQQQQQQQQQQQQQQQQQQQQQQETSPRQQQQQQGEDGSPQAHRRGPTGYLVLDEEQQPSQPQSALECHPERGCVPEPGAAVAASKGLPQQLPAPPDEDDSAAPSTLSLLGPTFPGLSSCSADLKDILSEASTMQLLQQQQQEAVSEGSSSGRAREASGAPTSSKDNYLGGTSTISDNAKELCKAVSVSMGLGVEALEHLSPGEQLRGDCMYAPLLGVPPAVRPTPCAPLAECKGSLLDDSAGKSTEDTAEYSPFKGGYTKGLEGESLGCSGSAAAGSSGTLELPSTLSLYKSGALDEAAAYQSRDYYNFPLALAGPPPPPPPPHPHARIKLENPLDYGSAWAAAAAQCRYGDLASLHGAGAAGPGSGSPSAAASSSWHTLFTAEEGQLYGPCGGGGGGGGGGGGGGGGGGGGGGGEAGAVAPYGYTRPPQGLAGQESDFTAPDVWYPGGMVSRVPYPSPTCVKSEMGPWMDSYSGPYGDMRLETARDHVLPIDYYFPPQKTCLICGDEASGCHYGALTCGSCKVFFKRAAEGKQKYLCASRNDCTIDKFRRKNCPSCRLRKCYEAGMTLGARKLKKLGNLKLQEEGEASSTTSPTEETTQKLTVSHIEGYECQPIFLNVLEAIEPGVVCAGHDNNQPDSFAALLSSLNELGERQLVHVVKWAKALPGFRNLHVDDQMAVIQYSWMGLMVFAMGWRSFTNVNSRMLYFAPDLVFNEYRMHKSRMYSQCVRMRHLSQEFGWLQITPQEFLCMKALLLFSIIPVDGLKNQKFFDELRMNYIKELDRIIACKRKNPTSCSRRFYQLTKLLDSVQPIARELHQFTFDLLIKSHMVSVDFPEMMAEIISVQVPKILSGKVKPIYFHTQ

Take `CCOCCOCCOCCO`: the molecule was classed as inactive in assay [1] and in assay [2].
As for `Cn1c(=O)cc(Oc2ccc(F)cc2F)c2cnc(NCC(C)(C)O)nc21`, the call in assay [3], in assay [4] and in assay [2] was inactive.
Usually AC50 stands for the midpoint of the concentration-response curve, whichever way the signal moves. As for `CC(C)c1cccc(C(C)C)c1N1C(=O)c2ccc(O)cc2C1=O`, the figures for the concentration at half-maximal activity (AC50) in assay [4] and in assay [2] were 20.7 µM (active) and 2.63 µM (active), respectively.
As to `CC(C)=CCCC(C)=CC=O`, the outcome in assay [3] was inactive.
Consider `CC[C@H]1OC(=O)[C@H](C)[C@@H](O[C@H]2C[C@@](C)(OC)[C@@H](O)[C@H](C)O2)[C@H](C)[C@@H](O[C@@H]2O[C@H](C)C[C@H](N(C)C)[C@H]2O)[C@](C)(O)C[C@@H](C)C(=O)[C@H](C)[C@@H](O)[C@]1(C)O`, for which the outcome in assay [1] was inactive.
For `COC(=O)c1ccccc1O`, the call in assay [1] and in assay [3] was inactive.
Take `COc1ccc(-n2nc(C(F)F)cc2-c2ccc(S(C)=O)cc2)cc1` (stereo not drawn): in assay [3], the molecule was classed as inactive.
Take `O=C(O)c1cccc(Oc2ccccc2)c1`: the result in assay [3] was inactive.
Turning to `C1=CCCC=CCCC=CCC1`, the call in assay [4] and in assay [2] was inactive.
As to `COC(=O)CC(=O)OC`, the outcome in assay [1] and in assay [3] was inactive.
`Cc1ccc(S(=O)(=O)O)cc1C`: the molecule was called inactive in assay [3].
With `Nc1cccc(N)c1`, the molecule was classed as inactive in assay [4]. Further, the AC50 in assay [2] was 78.8 µM (active).
Regarding `CC(O)CN(CCN(CC(C)O)CC(C)O)CC(C)O` (stereo not drawn), the call in assay [1] and in assay [2] was inactive.
In the case of `COc1ccc2sc(C(=O)Nc3nnn[nH]3)c(OC(C)C)c2c1`, in assay [3], the molecule was called inactive.
With `CC(C)=CCC/C(C)=C\CO`, the molecule was called inactive in assay [5], in assay [4] and in assay [2].
With `CC(C)(O)c1coc(S(=O)(=O)NC(=O)Nc2c3c(cc4c2CCC4)CCC3)c1`, in assay [4], the call was inactive.
As for `Cc1ccc(C)c(O)c1`, the molecule was classed as inactive in assay [4] and in assay [2].
As to `On1ccccc1=S`, the molecule was called inactive in assay [1].
For the molecule `COc1ccc(/C=C/S(=O)(=O)NC(=O)c2ccc(C)cc2Cl)cc1`, in assay [4], the outcome was inactive. In addition, the AC50 in assay [2] was 7.84 µM (active).
Turning to `Cn1cnc([N+](=O)[O-])c1Sc1ncnc2nc[nH]c12`, the outcome in assay [1] and in assay [3] was inactive.
With `CCCCCCCCO`, the molecule was classed as inactive in assay [3].
Turning to `O=C(O)c1cc(N=Nc2ccc(S(=O)(=O)Nc3ccccn3)cc2)ccc1O`, the molecule was called inactive in assay [1].
As for `O=C(NS(=O)(=O)/C=C/c1ccccc1)c1ccc(F)cc1Cl`, the outcome in assay [3] was inactive.
For `CN(C)c1ccc(Cc2ccc(N(C)C)cc2)cc1`, the molecule was called inactive in assay [1] and in assay [2]. Besides, in assay [4], the AC50 was 28 µM (active).
`CCNc1ccccc1`: the molecule was classed as inactive in assay [5], in assay [4] and in assay [2].
Take `CCCCC(CC)COC(=O)CCCCCCCCC(=O)OCC(CC)CCCC` (stereo not drawn): the result in assay [3], in assay [4] and in assay [2] was inactive.
Regarding `O=c1n(CC2CO2)c(=O)n(CC2CO2)c(=O)n1CC1CO1` (stereo not drawn), the molecule was classed as inactive in assay [1] and in assay [3].
